Screening data: PubChem BioAssay, National Center for Advancing Translational Sciences (NCATS)
Lassa entry: qHTS for Inhibitors of binding or entry into cells for Lassa Virus; Lassa virus pseudotyped entry inhibition, cell-based qHTS; AID 720533, 2013; 18,000 compounds, 4.1% hits; Potency, µM (doses to about 49.2 µM), without a hit: at the top dose activity change, negative = inhibition, usual class: inhibitors
MARV entry inh: qHTS for Inhibitors of binding or entry into cells for Marburg Virus; Potency, µM (titrated, usually from 49.2 µM), for the others: at the highest dose activity change, negative = inhibition, most hits filed as inhibitors; Marburg virus pseudotype entry/binding inhibition, cell-based; 18,000 compounds, 6.5% hits
* = called active by the depositor; ? = inconclusive; . = not tested or not shown; ! = not confirmed by another sample; [ ] = dose if it differs, or a comment. The list is not random: actives were taken first. Their share in the collection is about 7.1%. Calls come from the whole dose curve; tested in HEK293 cells. % is set by controls: 0 for no effect and ±100 for the full control effect; potency is the fitted concentration of half-maximal effect.

SMILES | Lassa entry | MARV entry inh
COC(=O)C1=C(C)N(CCC(C)O)C(=O)N(C(C)=O)C1c1ccccc1 (stereo not given) | -13%[8.59 µM] | 5%[8.59 µM]
C[C@@H]1[C@@H](c2ccccc2)Oc2c(Cl)cccc2S(=O)(=O)N1C | 3% | 18%
C[C@H](NCc1ccccc1)c1ccccc1 | 1% | -1%
COc1cc2ncn(-c3cc(OCc4ccccc4C(F)(F)F)c(C(=O)N(C)C)s3)c2cc1OC | -17% | ?
CC1=C(O)C(=O)C=C2C1=CC=C1[C@]2(C)CC[C@@]2(C)C3C[C@](C)(C(=O)O)CC[C@@]3(C)CC[C@@]12C (stereo not given in full) | 4.5µM* | 4µM*
COc1ccc2c(c1OC)C(=O)OC2C1c2cc3c(cc2CCN1C)OCO3 (stereo not given) | -1% | 8%
CC(=O)OCOC(=O)CN(CC(=O)OCOC(C)=O)c1ccccc1OCCOc1ccccc1N(CC(=O)OCOC(C)=O)CC(=O)OCOC(C)=O | ? | 16µM*
CN1C(=O)c2ccccc2C1=O | -1%[107 µM] | 19%[107 µM]
CCc1cc(Cl)c(OC)c(C(=O)NC[C@@H]2CCCN2CC)c1O | ? | 4.5µM*
COC(=O)[C@H]1[C@H]2C[C@@H]3c4[nH]c5ccccc5c4CCN3C[C@H]2C[C@@H](OC(=O)c2cc(OC)c(OC)c(OC)c2)[C@@H]1OC | 3.5µM* | ?
Clc1ccccc1C(c1ccccc1)(c1ccccc1)n1ccnc1 | 13µM* | 11µM*
CN(Cc1cnc2nc(N)nc(N)c2n1)c1ccc(C(=O)NC(CCC(=O)O)C(=O)O)cc1 (stereo not given) | ? | 0.28µM*
C[C@H]1O[C@@H](O[C@H]2[C@@H](O)C[C@H](O[C@H]3[C@@H](O)C[C@H](O[C@H]4CC[C@@]5(C)[C@H](CC[C@@H]6[C@@H]5C[C@@H](O)[C@]5(C)[C@@H](C7=CC(=O)OC7)CC[C@]65O)C4)O[C@@H]3C)O[C@@H]2C)C[C@H](O)[C@@H]1O | 4µM* | ?
c1ccc2sc(C3(NCC4CC4)CCCCC3)cc2c1 | ? | 14µM*
CC/C=C\C/C=C\C/C=C\C/C=C\C/C=C\C/C=C\CCC(=O)O | 4% | 16%
COCCN1C(=NCCc2cccnc2)NC(c2ccccc2)C(C(=O)OC)=C1C (stereo not given) | ? | 54%[8.59 µM]
COC(=O)C1=C(C)N(Cc2ccccc2)C(=NCC2CC2)NC1c1ccc(Br)cc1 (stereo not given) | 24%[8.59 µM] | -10%[8.59 µM]
CCN(CC)CCNC(=O)c1c(C)[nH]c(/C=C2\C(=O)Nc3ccc(F)cc32)c1C | ? | 8.9µM*
CCn1c(-c2nonc2N)nc2cncc(C(=O)N3CCNCC3)c21 | -55% | 5%
CC[C@H](C)[C@@H](C(=O)OC)N1Cc2ccccc2Oc2cc(Br)ccc2S1(=O)=O | 4% | -26%
CN(C)c1ccc2[nH]c(O)c(C=Nc3ccc(S(N)(=O)=O)cc3)c2c1 | . | -22%
CC(C)[C@@]1(NC(=O)[C@@H]2C[C@H]3c4cccc5[nH]cc(c45)C[C@@H]3N(C)C2)O[C@]2(O)[C@H]3CCCN3C(=O)CN2C1=O | -12%[17.8 µM] | ?
CCOC(=O)CN1C(=O)[C@]2(O[C@H](COc3ccccc3)CC3=C2CCC3)c2ccccc21 | -15%[8.59 µM] | 30%[8.59 µM]
COC(=O)CC=C[C@H](C)[C@H](Cc1ccccc1Br)OC | -11%[8.59 µM] | 50%[8.59 µM]
COc1cc(/C=C\C(=O)N2CCC=CC2=O)cc(OC)c1OC | ? | 8.9µM*
SMILES | Lassa entry | MARV entry inh
COc1cc(OC)c(CN2CCOc3ccc(CN4CCC(O)CC4)cc3C2)c(OC)c1 | ? | 14µM*
CCCNC(=O)N1C2=NC(C(=O)OC)=C(C(=O)OC)[C@@H]3Nc4ccccc4[C@]23C[C@H]1C(=O)OC | 31%[8.59 µM] | 3%[8.59 µM]
O=C1Nc2cccc(Br)c2[C@@]12O[C@H](COc1ccccc1)CC1=CCC[C@H]12 | -21%[8.59 µM] | 22%[8.59 µM]
Cc1oc(-c2ccccc2NC(=O)C2CCC2)nc1CNC(=O)c1ccccn1 | -3% | -1%
CCOC(=O)C=C1CN(Cc2ccc(OC)cc2)S(=O)(=O)c2ccccc21 | -8% | ?
CN1CCN(CCCNc2nc3ccc(Oc4ccc(NC(=O)Nc5cc(C(F)(F)F)ccc5F)cc4)cc3[nH]2)CC1 | 61% | ?
O=C1NCN(c2ccccc2)C12CCN(CC1COc3ccccc3O1)CC2 (stereo not given) | 2% | -1%
CCOC(=O)CCN1C(=O)[C@@H]2[C@H]3[C@H](O)[C@H](O)CC(=NNC(=O)OCc4ccccc4)[C@@H]3CC[C@H]2C1=O | . | 29%[8.59 µM]
COc1ccc(CNC(=O)/C=C\c2ccc3[nH]cc(CCN(C)C)c3c2)cc1 | -23% | 22µM*
CC(=O)OCC(=O)[C@@]1(O)CC[C@H]2[C@@H]3CCC4=CC(=O)CC[C@]4(C)C3=CC[C@@]21C | -10% | 2%
C[C@@H]1N[S+](=O)([O-])c2cccc(Cl)c2O[C@H]1c1ccccc1 | ? | 33%
COc1cccc(CS(=O)(=O)c2ccccc2)c1 | 2% | 10%
CN1CCCC(CC2c3ccccc3Sc3ccccc32)C1 (stereo not given) | ? | 7.9µM*
COc1cc(-c2c(OC)cccc2OC)cc2c1OCCN(C(=O)CCn1nc(C)cc1C)C2 | -13% | -4%
COc1ccc(OC)c(-c2ccccc2C=NNS(=O)(=O)c2ccc(C)cc2)c1 | -4%[8.59 µM] | ?
N#Cc1ccccc1OC[C@H](O)CNCCNC(=O)Nc1ccccc1 | -7% | -3%
CCCOC(=O)c1cc(O)c(O)c(O)c1 | -22% | 25µM*
C=CC1CC2C=CCOP(=O)(O1)O2 (stereo not given) | -12% | ?
COc1cc(CN2CCC3(CCC(CNC(=O)c4ccccc4)O3)CC2)cc(OC)c1 (stereo not given) | -11% | 13µM*
CS(=O)(=O)CCN(CC#N)Cc1ccc(-c2ccc3ncnc(Nc4ccc(OCc5cccc(F)c5)c(Cl)c4)c3c2)o1 | 21% | -10%
CN1CCN([C@@H]2C[S+](=O)([O-])N[C@@H]2COCc2ccccc2)CC1 | 4% | 24%
CCCCC/C=C\C/C=C\C/C=C\C/C=C\CCCC(=O)N(Cc1ccc(O)c(Cl)c1)Cc1ccc(O)c(Cl)c1 | 0.079µM* | ?
C[C@H]1[C@H]2Cc3ccc(O)cc3[C@]1(C)CCN2CCc1ccccc1 | 32µM* | 18µM*
CC1(C)CC(=O)C2=C(C1)O[C@@]1(CCCCN3C(=O)c4ccccc4C3=O)Cc3cc(C#N)ccc3[C@H]2O1 | -5%[8.59 µM] | ?
O=c1[nH]c(=O)n([C@@H]2O[C@H](CO)[C@@H](O)[C@H]2O)cc1F | 10µM* | ?
SMILES | Lassa entry | MARV entry inh
C[C@H]1N[S+](=O)([O-])c2ccc(Br)cc2O[C@@H]1c1ccccc1 | 16% | 8%
CC(C)(C)CC(C)(C)c1ccc(O)cc1 | ? | 45µM*!
COc1ccc2c(c1)c(C1=C(c3c[nH]c4ccccc34)C(=O)NC1=O)cn2CCCN(C)C | ? | 7.1µM*
C/C(=C(\CCOC(=O)c1ccccc1)SS/C(CCOC(=O)c1ccccc1)=C(/C)N(C=O)Cc1cnc(C)nc1N)N(C=O)Cc1cnc(C)nc1N | -21% | -14%
CCCNC[C@H](O)COc1ccccc1C(=O)CCc1ccccc1 | -12%[17.8 µM] | 8.9µM*
C[C@@H]1CC[C@H]2C(=O)N(Cc3ccc(Cl)cc3)C[C@@H](O)CN2[C@H]1c1cccc(Br)c1 | -9%[8.59 µM] | 43%[8.59 µM]
CNCCC(Oc1ccccc1OC)c1ccccc1 (stereo not given) | 0% | ?
COc1ccc(O[C@H]2C=C[C@@H](c3ccccc3)O[C@H]2COC(=O)CCC(C)=NO[C@@H]2O[C@H](COC(C)=O)[C@@H](OC(C)=O)[C@H](OC(C)=O)[C@@H]2OC(C)=O)cc1 | 7%[8.59 µM] | -23%[8.59 µM]
COc1cc(NS(C)(=O)=O)ccc1Cc1c2ccccc2nc2ccccc12 | ? | 2µM*
C[C@@H]1C[C@H](C)C[C@H](C)[C@@H](O)CC(=O)O[C@H]([C@H]2CCC[C@H]2C(=O)O)C/C=C/C=C(/C#N)[C@H](O)[C@@H](C)C1 | ? | 10µM*
CC(C)c1c(O)ccc2c1CCC1[C@@](C)(CO)CCC[C@@]21C (stereo not given in full) | ? | -8%
COc1cc2c3cc1Oc1c(OC)c(OC)cc4c1[C@@H](Cc1ccc(OC(=O)c5ccc([N+](=O)[O-])cc5)c(c1)Oc1ccc(cc1)C[C@@H]3N(C)CC2)N(C)CC4 | ? | 0.63µM*
